Source: PubChem BioAssay (several laboratories)
LMP1 NFkB inh = inhibitors of Epstein-Barr LMP1-induced NF-kappaB reporter; LMP1-induced NF-kappaB luciferase reporter cells, luminescence; inhibition, % at 12.5 µM; 0.69% of 350,000 active; AID 504558; in the data active = inhibition above about 41%;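 note: 0% = neutral control wells and 100% = reference inhibitor control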
TWEAK-Fn14 inh = blocks TWEAK-Fn14 interaction in a reporter cell assay | TWEAK-stimulated Fn14 reporter cells, luciferase luminescence, 8 h | inhibition, % at 10 µM | 2% of 360,000 active; in the data active = inhibition above about 50%
TROY signal inh = TROY signaling inhibition; Q293 LMP1-TROYcd NF-kB luciferase reporter, 4 h; inhibition, % at 10 µM; 0.98% of 360,000 active;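 active = compounds whose plate-normalised and pattern-corrected inhibition of the luciferase reporter signal at the single screening dose is 50% or more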
Shn3 inh set2 = inhibitors of Schnurri-3 3'UTR reporter in osteoblasts. Clone20 osteoblast Shn3 3'UTR firefly luciferase, 24 h. inhibition, % at 12.5 µM. 0.52% of 360,000 active;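 active = mean inhibition of at least 75% with every replicate also reaching 75%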;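 note: 0% = median of neutral control wells and 100% = pilot-screen positive control compound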
TRPM1 prom inh = inhibitors of MITF-driven TRPM1 promoter in melanoma cells. SK-MEL-5 TRPM1 promoter luciferase, 24 h. inhibition, % at 12.5 µM. 0.83% of 330,000 active. AID 488899;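 active = mean inhibition across replicates of 60% or more, whatever share of single replicates reaches that level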
HIF-2a block = HIF-2a inhibition | inhibition, % at 18.8 µM | 786-0 RCC cells HIF-2a reporter, luciferase luminescence, overnight | 0.72% of 360,000 active;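 active = inhibition of the luminescence signal of 40% or more relative to plate controls, in a single-dose primary screen at 18.75 µM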
An asterisk follows results filed as active; / = no result given. A selection: hits, their analogues and other compounds. The true share with any hit is near 3.4%.

SMILES | LMP1 NFkB inh | TWEAK-Fn14 inh | TROY signal inh | Shn3 inh set2 | TRPM1 prom inh | HIF-2a block
COc1ccc(-n2cccc2C=O)cc1OC | 7 | -1 | -16 | 3 | 8 | 6
CCN(C)C1CN(Cc2cn(Cc3ccc(C)cc3)nn2)S(=O)(=O)C1 (centres undefined) | / | 10 | -5 | / | / | 8
Cc1ccccc1C1NC(=O)c2ccccc2O1 (centres undefined) | -6 | 88* | -8 | 11 | / | 17
COc1cc(C(=O)NCC(=O)Nc2c(C)cccc2C)ccc1OCc1ccccc1 | -4 | -5 | -27 | -11 | -11 | -19
Cc1ccc(C)c(NC2=C(Cl)C(=O)OC2OC(=O)c2ccco2)c1 (centres undefined) | -1 | 59* | -1 | -10 | -1 | 5
Nc1nc2n[nH]nc2c(=O)[nH]1 | -16 | 3 | -7 | 25 | 65* | 5
O=C(Nc1ccc(C(O)(C(F)(F)F)C(F)(F)F)cc1)c1ccc(Cl)c([N+](=O)[O-])c1 | -3 | 62* | 50* | 5 | 4 | -51
CN(C)c1ccc(N=Nc2ccccc2Br)cc1 | -63 | 77* | 47 | 8 | -4 | -10
CN(C(=O)COC(=O)/C=C/c1cccs1)C1CCCCC1 | -12 | -1 | -48 | -25 | -26 | -43
C[C@@H]1CN([C@H](C)CO)C(=O)c2cc(NC(=O)Nc3ccc(C(F)(F)F)cc3)ccc2O[C@H]1CN(C)S(=O)(=O)c1ccccc1 | 5 | 55* | 29 | 8 | 10 | 22
CC(=O)c1ccc(NS(=O)(=O)c2ccc(C)cc2)cc1 | -18 | -4 | -5 | 1 | -10 | 3
COc1ccc(-c2nn(-c3ccccc3)cc2/C=N/N=C(N)N)cc1OC | -1 | -1 | 25 | -1 | 94* | 15
COc1ccc(-n2ncc3c(NCc4cccnc4)ncnc32)cc1 | -27 | 0 | -62 | -45 | -63 | -220
CCOC(=O)C(CCc1ccccn1)c1ccccc1 (centres undefined) | -14 | 3 | -11 | 4 | -22 | -12
COc1ccc2nc(C)cc(N/N=C/c3ccccc3)c2c1 | -21 | -113 | -71 | 19 | 99* | -11
COc1cc2c(c(OC)c1OC)-c1ccc(N(C)CC(OC)OC)c(=O)cc1[C@@H](NC(C)=O)CC2 | -11 | 16 | 21 | -30 | 73* | 26
Cc1cc(C)c2c(N)c(C(=O)NN3CC(=O)N(c4ccccc4F)CC3=O)sc2n1 | -2 | 103* | -4 | -3 | -9 | 0
CCOc1ccc(C(=O)NC(=S)N(Cc2ccccc2)Cc2ccccc2)cc1 | 50* | 19 | 42 | 33 | 17 | 4
Cc1c(/C(O)=C2\C(=O)C(=O)N(CCCN(C)C)C2c2cccs2)cnn1-c1ccccc1 (centres undefined) | 3 | 59* | 66* | -12 | -20 | -41
O=C(NCc1ccc2c(c1)OCO2)c1ccccc1 | -5 | -6 | -5 | -3 | -13 | -29
O=[N+]([O-])c1cccc(/C=C/c2ccccn2)c1 | -13 | -7 | -34 | -51 | -39 | -202
COc1ccc(NC(=O)C2Cc3c(-c4cccc(C(C)=O)c4)ccnc3O2)cc1OC (centres undefined) | / | 38 | 37 | 91* | / | -2
COc1cc(NS(=O)(=O)c2ccc(N/C=C(\C#N)c3nc4cc(Cl)ccc4o3)cc2)nc(OC)n1 | -50 | -42 | -11 | 8 | 77* | 6
COc1cc(CNC(=O)C2CC(O)CN2C(=O)Nc2ccccc2)cc(OC)c1OC (centres undefined) | 0 | 6 | 8 | 3 | / | 22
O=C1c2ccccc2C(=O)c2c1cccc2N1CCCC1 | 3 | 15 | -41 | 6 | -24 | -58
SMILES | LMP1 NFkB inh | TWEAK-Fn14 inh | TROY signal inh | Shn3 inh set2 | TRPM1 prom inh | HIF-2a block
CCCCN(C(C)=O)c1ccc2c(c1)C1CC2CCN1C(=O)OCc1ccccc1 (centres undefined) | 6 | 33 | 20 | 90* | 19 | 1
COc1ccc(C(=O)/C(C#N)=N/Nc2ccccc2[N+](=O)[O-])cc1 | 8 | 36 | 46 | 6 | 11 | -135
CC(=O)O[C@H](CC(=O)O)C[N+](C)(C)C | 59* | -19 | -15 | 74 | 8 | 7
Cc1ccc2[nH]c3c(=O)n(CCc4cnc[nH]4)cnc3c2c1 | 1 | 15 | 53* | 4 | -17 | -152
O=C1/C(=C/c2ccc3c(c2)OCO3)SC(=S)N1CCC(=O)N(CCO)c1ccccc1 | 4 | 39 | 27 | -59 | / | 43*
CC(C)CCCCCCCCCCCCC(=O)NCC(=O)NC1C(O)C(O)C(Nc2ncnc3nc[nH]c23)OC1C(O)CO (centres undefined) | 88* | 97* | 72* | 97* | 76* | 69*
CCCC(C)C(=O)Nc1nnc(CCc2ccccc2)s1 (centres undefined) | -6 | 6 | 4 | -11 | 3 | -4
O=C(NNC(=S)Nc1cccc(C(F)(F)F)c1)c1cccc(Cl)c1 | 7 | 62* | 36 | 4 | 6 | -56
O=C1c2cc([N+](=O)[O-])cc3cc([N+](=O)[O-])cc(c23)C(=O)N1c1ccccn1 | -34 | 64* | -28 | 3 | 82* | 36
CCOCCCNc1ncnc2c1[nH]c1ccccc12 | 29 | 43 | / | 79 | -9 | -41
CC(=O)C(C(c1ccccc1)c1c[nH]c2ccccc12)[N+](=O)[O-] (centres undefined) | -19 | -14 | 16 | -1 | 12 | 35
COCCCNc1ccn2nc(-c3ccccc3)cc2n1 | / | 72* | 39 | -2 | / | 5
COCCNC(=O)CSC1=N/C(=C/c2ccc(Cl)c(Cl)c2)C(=O)N1c1ccccc1F | -3 | 57* | 23 | -7 | -5 | -22
COc1cccc(NC(=O)COC(=O)c2c3c(nc4ccccc24)CCC(C)C3)c1 (centres undefined) | 22 | 57* | 36 | 51 | 3 | -52
Cc1cnc(C(=O)OCC(=O)N2C(C)CCCC2C)cn1 (centres undefined) | -5 | 4 | 0 | 2 | -9 | 2
COC(=O)C1=C(C)N(CCCC(=O)O)C(=O)NC1c1cccc(Cl)c1Cl (centres undefined) | 51* | 8 | -9 | 12 | 5 | 10
Cc1cccc(N2CCN(C(=O)C3(S(=O)(=O)c4ccc(Cl)cc4)CC3)CC2)c1C | 7 | -11 | 29 | 8 | 3 | 15
Cc1ccc(C)c(SCC(=O)Nc2ccc(C)c(S(=O)(=O)N3CCOCC3)c2)c1 | -3 | 2 | 12 | 1 | 4 | 13
CN(C)c1cccc(C(=O)Nc2nc3ccccc3[nH]2)c1 | 44* | 61* | 2 | 14 | -12 | -40
NC(Cc1ccc(F)cc1)c1csc(Nc2cc(Oc3ccccc3)ncn2)n1 (centres undefined) | / | -24 | 17 | -23 | / | 6
Cc1ccc2oc(NC3=NC4(CCCC4)C4=C(CCCC4=O)N3)nc2c1 | / | 52* | 9 | 7 | / | 5
CN(c1ccccc1)S(=O)(=O)c1ccc(Cl)nc1 | -2 | 22 | -24 | 17 | -1 | 6
COc1ccc(N(C(=O)c2snc(C(N)=O)c2N)C(C(=O)NC2CCCC2)c2cccs2)c(OC)c1 (centres undefined) | -2 | 14 | 13 | 19 | -7 | 26
O=C(Nc1cccc(S(=O)(=O)N2CCOCC2)c1)C1CCCN(C(=O)c2ccc(Cl)cc2)C1 (centres undefined) | 6 | 11 | -3 | 10 | 5 | 22
